Source: PubChem BioAssay
Compounds with a hit are over-represented: about 3.7% of the library has one in this group of screens.
HTT aggregate = inhibitors of mutant huntingtin aggregate formation in PC12 cells | PC12 HttQ103-GFP aggregates, Acumen cytometry, 40 h | AID 1688 | Potency, µM (doses to about 46.1 µM), for the others: at the top dose activity change, negative = inhibition, actives largely listed as inhibitors | 220,000 compounds, 1.1% hits; further: on the % scale 0 is the no-effect control and ±100 the full control effect; nearly all actives have a fitted effect of over 60% in size
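Multiplexed with ATP-based cell death, this channel scores GFP aggregates in PC12 cells expressing inducible HTTex1-Q103-GFP. Induction used 100 nM tebufenozide; compounds were tested in concentration series.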
Tau ThT inhib = inhibitors of human tau fibril formation, thioflavin T binding. AID 1460. Potency, µM (doses to about 57.4 µM), for inactives: top-dose activity, negative = inhibition, most hits filed as inhibitors. 270,000 compounds, 2.1% hits. recombinant tau K18 P301L, heparin-induced fibrillization, ThT fluorescence. P10636; further: on the % scale 0 is the no-effect control and ±100 the full control effect; nearly all actives have a fitted effect of over 55% in size
Target sequence (P10636 561-689 P618L limits assumed): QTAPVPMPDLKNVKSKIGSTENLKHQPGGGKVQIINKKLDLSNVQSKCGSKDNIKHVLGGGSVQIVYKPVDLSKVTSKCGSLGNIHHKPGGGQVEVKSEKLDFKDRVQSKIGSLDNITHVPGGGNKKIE
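K18 P301L tau (15 uM + 0.24 uM Alexa 594-tagged), heparin 20 uM, NaOAc pH 7, 6 h 37 C; ThT 30 uM, 1 h RT, ex 450/em 510 nm.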
HTT ATP protect = Huntington cell model cytoprotection by ATP luminescence; Potency, µM (series often up to 56.4 µM), without a hit: cytoprotection (ATP increase), usual class: activators; PC12 HTT-Q103 induced, cytoprotection, ATP luminescence, 40 h; 230,000 compounds, 0.14% hits; further: % of control where 0% means no effect; nearly all actives have a fitted effect of over 45% in size
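Compounds were screened for protection of PC12 cells against cell death after tebufenozide induction (100 nM final) of mutant Huntingtin exon 1 (Q103) fused to GFP.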
Tau fluor cs = counter-screen for tau fibril formation inhibitors | AID 1463 | tau K18 P301L (four-repeat tau fragment) Alexa594 fluorescence, heparin fibrillization | 280,000 compounds, 0.93% hits | Potency, µM (series often up to 57.7 µM), for the others: top-dose activity change, negative = decrease; further: on the % scale 0 is the no-effect control and ±100 the full control effect; nearly all actives have a fitted effect of over 55% in size
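Human K18 P301L tau (15 uM unlabeled plus 0.24 uM Alexa 594-labeled, final) in 100 mM sodium acetate pH 7 was mixed with compound and 20 uM heparin and incubated 6 hr at 37 C.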
Tau fibril FP = blocks human tau fibril formation measured by polarization. 280,000 compounds, 0.39% hits. AID 1468. P10636. Potency, µM (series often up to 57.7 µM), inactives show at the top dose activity, negative = inhibition, most hits filed as inhibitors. K18 P301L tau heparin fibrillization, Alexa594 FP, 6 h; further: on the % scale 0 is the no-effect control and ±100 the full control effect; nearly all actives have a fitted effect of over 55% in size
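Recombinant K18 P301L […], labeled with Alexa 594 at 0.24 uM over 15 uM unlabeled; heparin inducer 20 uM final; 37 C, 6 hr; FP endpoint.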
The depositor's hits bear a star; [ ] = another dose, or the depositor's remark. The call rests on the fitted dose curve; in most records, active means well fitted curve in the direction sought with a large enough effect; inconclusive means small, poorly fitted or top-dose-only effect, or another doubt; inactive means no such curve, though single readings can be large; an effect the other way counts as inactive or inconclusive. Potency means the concentration at half of the fitted maximal effect.

N#CC1=C(N)C(C#N)(C#N)C(c2ccncc2)C2CN(C(=O)OCc3ccccc3)CC=C12 (stereo unspecified) was read as HTT aggregate 12%, Tau ThT inhib 25µM*, HTT ATP protect 13%[10 µM], Tau fluor cs -15% and Tau fibril FP inconclusive.
For COc1cc2c(cc1NC(=O)Nc1cccc(C)c1)oc1ccccc12 the results were HTT aggregate -3%, Tau ThT inhib inconclusive, HTT ATP protect 32%, Tau fluor cs 7.9µM*[quencher] and Tau fibril FP -1%.
Nc1cc(OCC(F)(F)F)cc([N+](=O)[O-])c1 was read as HTT aggregate -5%, Tau ThT inhib -9%, Tau fluor cs -1% and Tau fibril FP 14%.
`CC(=O)OC(C(=O)c1ccccc1)c1ccccc1` (stereo unspecified) gave HTT ATP protect -29%.
Screening O=[N+]([O-])c1cc2oc3c(c2c(C=NCc2ccccc2)c1O)CCCC3 returned HTT aggregate 26%, Tau ThT inhib 5µM*, HTT ATP protect 11%[10 µM], Tau fluor cs -11% and Tau fibril FP inconclusive.
Screening CCCS(=O)(=O)Nc1cc2c(cc1NCc1ccccc1)n(C)c(=O)n2C returned Tau ThT inhib inconclusive, Tau fluor cs inconclusive and Tau fibril FP -20%.
Screening COc1ccc(C(=O)NCC(c2ccc3c(c2)OCO3)N2CCN(c3ccccc3F)CC2)cc1 (stereo unspecified) returned Tau ThT inhib inconclusive, Tau fluor cs -28% and Tau fibril FP -1%.
`CC(=O)c1c(C)n(-c2ccccc2)c2ccc(O)cc12` gave HTT aggregate 10µM*, Tau ThT inhib 2%, HTT ATP protect 26%, Tau fluor cs -7% and Tau fibril FP 7%.
For COc1cccc(-c2nc(SCC(=O)NC3CCCC3)c(-c3ccc(C)cc3)[nH]2)c1 the results were Tau ThT inhib -16%, Tau fluor cs 11µM*[quencher] and Tau fibril FP inconclusive.
For CCC(N)(C(=O)O)c1ccc(C(=O)O)cc1 (stereo unspecified) the results were Tau ThT inhib -2%, HTT ATP protect -35%, Tau fluor cs -6% and Tau fibril FP -1%.
CC(C)OCc1cc(CN2CCN(c3cccc(C(F)(F)F)c3)CC2)c(O)c2ncccc12 was read as Tau ThT inhib -14%, Tau fluor cs -20% and Tau fibril FP 7%.
`COc1ccc2c(c1)OC(C)(C)C(c1ccccc1)C2c1ccc(OCCN2CCCC2)cc1` (stereo unspecified) gave HTT aggregate inconclusive and HTT ATP protect -99%.
CCCC(=O)C1=C(O)C(C(=O)OC)C(C)(C)CC1=Nc1ccccc1 (stereo unspecified) was read as HTT aggregate -12%, Tau ThT inhib -3%, HTT ATP protect -2%, Tau fluor cs 2% and Tau fibril FP 3%.
Screening Cc1ccc(-c2nnn3c2nc(NCC(C)c2ccccc2)c2ccccc23)cc1 (stereo unspecified) returned Tau ThT inhib -1%, Tau fluor cs inconclusive and Tau fibril FP -16%.
`CCOc1ccc(Br)cc1/C(C)=N\NC1=NCCN1` gave HTT aggregate 13µM*, Tau ThT inhib -8%, HTT ATP protect -8%, Tau fluor cs -9% and Tau fibril FP 1%.
For COc1ccc(OC)c(NC2=C(c3ccccc3)C(=O)c3ccccc32)c1 the results were Tau ThT inhib 14µM*, Tau fluor cs inconclusive and Tau fibril FP 8%.
For COc1ccc2cc(C(c3nnnn3C(C)(C)C)N3CCc4ccccc4C3)c(=O)[nH]c2c1 (stereo unspecified) the results were HTT aggregate 27%, Tau ThT inhib inconclusive, HTT ATP protect 8%[10 µM], Tau fluor cs -13% and Tau fibril FP -4%.
Screening CC(C)(C)NC(=O)C(=O)NNC(=O)c1cccc(F)c1 returned HTT aggregate 0.63µM*, Tau ThT inhib -5%, HTT ATP protect inconclusive, Tau fluor cs -3% and Tau fibril FP -3%.
For COc1ccc(C(=O)/C=C(\C)Nc2ccc3c(c2)OCO3)cc1 the results were HTT aggregate 2%, Tau ThT inhib 13µM*, HTT ATP protect -23%, Tau fluor cs inconclusive and Tau fibril FP 6%.
`COc1ccc(CCN2C(=O)C3C4C=CC(C5CC45)C3C2=O)cc1OC` (stereo unspecified) gave HTT aggregate 37%[9.22 µM], Tau ThT inhib -9%, HTT ATP protect 40%[10 µM], Tau fluor cs -8% and Tau fibril FP -6%.
For CCOC(=O)C1=C(C)NC2=C(C(=O)c3ccccc32)C1c1ccc(O)cc1 (stereo unspecified) the results were HTT aggregate -1%, Tau ThT inhib 10µM*, Tau fluor cs inconclusive and Tau fibril FP 11%.
For Cn1cc(CN(CCCN2CCOCC2)C(=S)Nc2cccc(Cl)c2)c2ccccc21 the results were HTT aggregate inconclusive, Tau ThT inhib -9%, HTT ATP protect -51%[10 µM], Tau fluor cs inconclusive and Tau fibril FP 6%.
Screening Cc1ccc(/C=C/C(=O)Nc2ccc(N(C)C)cc2)o1 returned HTT aggregate 5%, Tau ThT inhib 8.9µM*, HTT ATP protect 0%[10 µM], Tau fluor cs -26% and Tau fibril FP 3%.
Screening Nc1cc(N)c(OCC(F)(F)F)cc1OCC(F)(F)F returned HTT aggregate 17%, Tau ThT inhib 3.2µM*, HTT ATP protect -21%, Tau fluor cs inconclusive and Tau fibril FP 13µM*.
Cc1cc(-c2c(C)[nH]n(-c3ccc(Cl)cc3)c2=O)n[nH]1 was read as HTT aggregate 11µM*, Tau ThT inhib -13%, HTT ATP protect -82%, Tau fluor cs -11% and Tau fibril FP 7%.
CCNc1ncc2nc(-c3ccc(OC)cc3)c(=O)n(Cc3cccc(OC)c3)c2n1 was read as HTT ATP protect -9%.
COc1cc(/C=C(\C#N)c2nc(-c3cc4ccccc4oc3=O)cs2)ccc1O was read as HTT aggregate 28%, Tau ThT inhib 3.5µM*, HTT ATP protect -12%[10 µM], Tau fluor cs inconclusive and Tau fibril FP 4%.
For CC1(C)Cc2c(sc3[nH]c(=S)n(Cc4ccccc4)c(=O)c23)CO1 the results were HTT aggregate 18µM*, Tau ThT inhib inconclusive, HTT ATP protect -60%, Tau fluor cs -27% and Tau fibril FP 11%.
`CC(C)(C)NC(=O)Nc1ccc(F)c(Cl)c1` gave HTT aggregate 13µM*, Tau ThT inhib -3%, HTT ATP protect -26%, Tau fluor cs -12% and Tau fibril FP -10%.
`COc1cc(CNc2ccc(N3CCCC3)cc2)ccc1OCc1ccccc1` gave HTT aggregate -1%, Tau ThT inhib 5µM*, HTT ATP protect 10%[10 µM], Tau fluor cs inconclusive and Tau fibril FP inconclusive.
